YB-1 expr inh: inhibitors of YB-1 gene expression, primary screen, cell-based, fluorescence; delta delta Cp (YB-1 minus CDIP) (no concentration beside the values); 30,000 tested, 0.37% active; U2OS, qRT-PCR YB-1 vs CDIP delta delta Cp, 16 h; hits give high values; zero = DMSO, each unit about twofold; AID 434959, 2010;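 active means delta delta Cp rounded down to an integer at or above 3, about 3 SD of DMSO wells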;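 further: higher means less YB-1 transcript or more CDIP transcript relative to DMSO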
Hedgehog inh: Hedgehog pathway signaling inhibitors, primary screen, luminescence, Shh-LIGHT2 cells, Gli-luciferase; Shh-LIGHT2 Gli-luciferase reporter, 30 h; inhibition, % (test concentration not listed); 22,000 tested, 2.1% active;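 active means mean inhibition across valid replicates above about 65%, limit read from the data; inconclusive means mean under the limit, yet half or more replicates past it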;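 further: pathway switched on by Shh-conditioned medium diluted 1 in 25 in low serum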
MITF inhib: inhibitors of MITF, primary screen, MITF inhibitor project, cell-based, luminescence. TRPM1 promoter luciferase, 24 h. inhibition, % (test concentration not listed). 37,000 tested, 0.28% active; in the data active means inhibition above about 85%; inconclusive means no clear call, values can overlap the other calls; inactive means below about 68%;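 further: human melanocyte line stably carrying TRPM1 promoter luciferase reporter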
PD-1 reversal: activators reversing PD-1 mediated T-cell inhibition, primary screen, luminescence, primary human CD4 T cells, PD-L1 beads; CellTiter-Glo 96 h; activation, % (no concentration beside the values); 29,000 tested, under 10 active; AID 2316, 2010; call rule not given here;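 further: 0% = median vehicle wells and 100% = positive control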
The depositor's hits bear a star; ! = a repeat was not active. The full list was thinned out, with hits kept by preference.

For NC(=O)COc1ccc(/C=N/NC(=O)CCCCCCC(=O)Nc2ccccc2O)cc1 the results were YB-1 expr inh -0.22.
For C[C@H]1CN([C@@H](C)CO)C(=O)c2cccc(NC(=O)NC3CCCCC3)c2O[C@H]1CN(C)S(=O)(=O)c1ccc(Cl)cc1 the results were YB-1 expr inh 0.51, Hedgehog inh 112*, MITF inhib 63 and PD-1 reversal -7.
For CCC(Sc1nnnn1-c1ccccc1)C(=O)Nc1sc2c(c1C#N)CCCC2 (stereo unspecified) the results were YB-1 expr inh 0.18, Hedgehog inh 68*, MITF inhib 16 and PD-1 reversal 0.
Screening C[C@H]1CN([C@@H](C)CO)C(=O)c2cc(N(C)C)ccc2O[C@@H]1CN(C)S(=O)(=O)c1cccs1 returned YB-1 expr inh -0.082, Hedgehog inh -7, MITF inhib 6 and PD-1 reversal 0.
For OCCN1CCN(CCCN2c3ccccc3Sc3ccc(C(F)(F)F)cc32)CC1 the results were YB-1 expr inh -0.061, Hedgehog inh inconclusive and MITF inhib 17.
COc1ccc([C@H]2C=C(C(=O)NCc3ccccc3)O[C@@H](OCc3ccc(CO)cc3)C2)cc1 was read as YB-1 expr inh 3.3*.
`COc1ccc([N+](=O)[O-])cc1NC(=O)COc1ccc(C(C)(C)C)cc1Br` gave MITF inhib 89* and PD-1 reversal 0.
`Cc1ccc(S(=O)(=O)N(C)C[C@@H]2Oc3c(NC(=O)NC4CCCCC4)cccc3C(=O)N([C@H](C)CO)C[C@@H]2C)cc1` gave YB-1 expr inh -0.093, Hedgehog inh 107*, MITF inhib 43 and PD-1 reversal -4.
For O=C(CN1C(=O)c2ccccc2S1(=O)=O)Nc1cccc(Br)c1 the results were MITF inhib -5 and PD-1 reversal 3.
`Cc1ccc(OCC(=O)NC(=S)Nc2cc(-c3nc4ncccc4o3)ccc2C)cc1` gave MITF inhib -18 and PD-1 reversal 1.
Cc1cc(C)c(S(=O)(=O)NCC(=O)Nc2ccc(C(C)C)cc2)c(C)c1 was read as MITF inhib 6 and PD-1 reversal -6.
For O=C(CN1CCCCC1)Nc1sc2c(c1C(=O)Nc1ccccc1)CCCC2 the results were MITF inhib 16 and PD-1 reversal -3.
`C[C@H]1CN([C@@H](C)CO)C(=O)c2cccc(NS(=O)(=O)c3ccc(F)cc3)c2O[C@H]1CN(C)Cc1ccc(C(=O)Nc2ccccc2N)cc1` gave YB-1 expr inh 0.2, MITF inhib 33 and PD-1 reversal 2.
Screening C=C1C(=O)O[C@@H]2C3C(=C(C)[C@@H](O)[C@@H](OC(=O)/C(=C/C)COC(C)=O)[C@@H]12)C(=O)[C@H]1O[C@@]31C (stereo partly specified) returned YB-1 expr inh -0.0088, Hedgehog inh 72*, MITF inhib 58 and PD-1 reversal -9.
For Cc1ccc(S(=O)(=O)N(C)C[C@@H]2Oc3c(NC(=O)C4CCCCC4)cccc3C(=O)N([C@@H](C)CO)C[C@@H]2C)cc1 the results were YB-1 expr inh -0.11, Hedgehog inh 104*, MITF inhib 7 and PD-1 reversal -1.
Screening O=C(/C=C/c1ccccc1)Oc1ccccc1 returned YB-1 expr inh 0.3, MITF inhib 8 and PD-1 reversal -4.
`N#C/C(=C\c1cc(Cl)cc(Cl)c1)c1cccnc1` gave YB-1 expr inh -0.25, Hedgehog inh 73*, MITF inhib 2 and PD-1 reversal -3.
`O=C(CSc1nc2ccc([N+](=O)[O-])cc2[nH]1)Nc1cc(C(F)(F)F)cc(C(F)(F)F)c1` gave MITF inhib 87* and PD-1 reversal -12.
`C[C@H](CO)N1C[C@H](C)[C@H](CN(C)S(=O)(=O)c2ccc(Cl)cc2)Oc2c(NC(=O)Nc3ccc4c(c3)OCO4)cccc2C1=O` gave YB-1 expr inh -0.019, Hedgehog inh 110*, MITF inhib -13 and PD-1 reversal 0.
For O=C(CCCCCN1C(=O)c2cccc3cccc(c23)C1=O)NO the results were YB-1 expr inh -0.21, Hedgehog inh 91*, MITF inhib 71 and PD-1 reversal -20.
For COc1ccc(-c2coc3cc(O)ccc3c2=O)cc1 the results were YB-1 expr inh 0.0067, Hedgehog inh 34 and MITF inhib 11.
For COc1cc(C)c2c(c1)CCC1C2CCC2(C)C(O)CCC12 (stereo unspecified) the results were YB-1 expr inh -0.26, Hedgehog inh inconclusive, MITF inhib -72 and PD-1 reversal -1.
COCCOC(=O)N1C(=O)[C@@]2(c3cc(C#Cc4ccc(OC)cc4)ccc31)[C@H](C(N)=O)[C@H]1C(=O)O[C@H](c3ccccc3)[C@H](c3ccccc3)N1[C@@H]2c1ccc(OCCO)cc1 was read as YB-1 expr inh -0.32.
CC[n+]1c(C=C2C=C(C)CC(C)C2)sc2ccccc21 (stereo unspecified) was read as YB-1 expr inh -0.12, Hedgehog inh 22, MITF inhib 44 and PD-1 reversal -1.
`Cc1noc(C)c1S(=O)(=O)Nc1cccc2c1O[C@H](CN(C)S(=O)(=O)c1ccc(Cl)cc1)[C@H](C)CN([C@@H](C)CO)C2=O` gave YB-1 expr inh -0.21, Hedgehog inh -58 and MITF inhib 15.
For CC(Oc1ccccc1)C(=O)Nc1cc([N+](=O)[O-])ccc1O (stereo unspecified) the results were MITF inhib 100* and PD-1 reversal 0.
`C/C(=C/CCC(CO)C1CCC2(C)C3CCC4C(C)(C)C(OC5OC(CO)C(O)C(O)C5O)CCC45CC35CCC12C)COC1OC(COC2OC(CO)C(O)C(O)C2O)C(O)C(O)C1O` (stereo unspecified) gave YB-1 expr inh 5.8*, Hedgehog inh -12, MITF inhib -4 and PD-1 reversal 0.
Screening CC(C)c1ccc2c(c1)CCC1[C@](C)(C(=O)O)CCC[C@]21C (stereo partly specified) returned YB-1 expr inh 0.86, Hedgehog inh -20, MITF inhib -22 and PD-1 reversal 0.
NC(=O)[C@@H]1[C@H]2C(=O)O[C@H](c3ccccc3)[C@H](c3ccccc3)N2[C@H](c2ccc(O)cc2)[C@@]12C(=O)Nc1ccc(C#CCCO)cc12 was read as YB-1 expr inh 0.33.
For Cc1ccc(S(=O)(=O)N(C)C[C@H]2Oc3ccc(NC(=O)Nc4ccc(C(F)(F)F)cc4)cc3C(=O)N([C@@H](C)CO)C[C@H]2C)cc1 the results were YB-1 expr inh 0.86, Hedgehog inh 46, MITF inhib 100* and PD-1 reversal -2.
For C[C@@H]1CN([C@H](C)CO)C(=O)c2cccc(NC(=O)C3CCCCC3)c2O[C@H]1CN(C)S(=O)(=O)c1ccc(F)cc1 the results were YB-1 expr inh -0.17, Hedgehog inh 6 and MITF inhib 0.
